High-throughput results (PubChem)
TPT1 inhibitor = inhibitors of Candida albicans tRNA 2'-phosphotransferase TPT1 | inhibition, % at 5 µM | actives 0.81% (n = 300,000) | recombinant caTPT1, FP RNA substrate dephosphorylation;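 active = inhibition above the mean of all tested compounds plus 3 SD, set per screening campaign, cut at about 24% in these data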
NRP1-CendR mod = alters CendR peptide binding to human NRP-1; FAM-RPARPAR peptide binding to NRP-1, fluorescence polarization; inhibition, % at 25 µM; AID 602438; actives 0.85% (n = 360,000);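 active = inhibition or corrected inhibition above about 18%, plus a signal ratio from 0.5 to 1.5, limit read from the data, passing the limit was not always enough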
Rpn11 inh = Rpn11 (human) deubiquitinase inhibition | O00487 | human 26S proteasome, Ub4-pepOG fluorescence polarization; 20S core pre-blocked with epoxomicin | inhibition, % at 20 µM | actives 0.59% (n = 360,000) | AID 588493;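 active = inhibition at 20 µM, scaled to each plate's controls, above about 33%, limit read from the data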
Target sequence (O00487 whole entry, looked up): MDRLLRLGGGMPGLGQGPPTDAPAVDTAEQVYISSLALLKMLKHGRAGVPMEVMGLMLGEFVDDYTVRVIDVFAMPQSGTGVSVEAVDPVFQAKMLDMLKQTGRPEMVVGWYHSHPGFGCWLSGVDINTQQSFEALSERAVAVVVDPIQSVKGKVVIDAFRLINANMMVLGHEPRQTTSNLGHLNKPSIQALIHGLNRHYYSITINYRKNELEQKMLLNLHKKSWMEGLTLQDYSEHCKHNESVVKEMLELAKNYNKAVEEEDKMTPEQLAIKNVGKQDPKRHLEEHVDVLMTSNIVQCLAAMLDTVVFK
HNF4A DNA FP = change in binding of human HNF4 alpha to DNA; P41235; HNF4a-FITC DNA binding, fluorescence polarization, 1 h; activity change, % at 10 µM; actives 0.3% (n = 360,000); in the data active = activity change above about 30%, passing the limit was not always enough
CTSL1 counter = cathepsin L1 inhibition, PFM18AAP counter-screen; recombinant F. hepatica cathepsin L1, Z-Leu-Arg-MCA fluorescence; inhibition, % at 5.96 µM; actives 0.49% (n = 300,000); AID 1906;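 active = inhibition above the mean of all tested compounds plus 3 SD, set per screening campaign, cut at about 17% in these data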
PHOSPHO1 block = PHOSPHO1 (human) inhibition | Q8TCT1 | recombinant PHOSPHO1, absorbance phosphatase assay | inhibition, % at 13.3 µM | actives 1.1% (n = 290,000); in the data active = inhibition above about 60%
Target sequence (Q8TCT1 whole entry, looked up): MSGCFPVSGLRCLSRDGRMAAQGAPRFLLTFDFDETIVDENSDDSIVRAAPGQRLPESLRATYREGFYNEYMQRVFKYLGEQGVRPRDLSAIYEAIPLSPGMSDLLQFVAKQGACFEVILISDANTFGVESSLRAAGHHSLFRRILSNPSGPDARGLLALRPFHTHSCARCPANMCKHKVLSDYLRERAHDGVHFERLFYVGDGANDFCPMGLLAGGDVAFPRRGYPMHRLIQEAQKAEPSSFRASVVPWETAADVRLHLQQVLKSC
Large screens that a line does not name were inactive. Only some compounds are listed: those with a hit (about 3.3% of all), similar ones and a draw of the others.

Cc1ccc(C(=O)Oc2oc(-c3ccco3)nc2C=Nc2ccccc2)cc1	none (no result: TPT1 inhibitor, NRP1-CendR mod, Rpn11 inh, HNF4A DNA FP, CTSL1 counter)
CN1CCN(c2nc(-c3ccccc3)ncc2S(C)(=O)=O)CC1	NRP1-CendR mod 16.6
CC(C)C(NS(=O)(=O)c1ccc2c(c1)oc(=O)n2C)C(=O)N1CCN(Cc2ccccc2)CC1 (centres undefined)	CTSL1 counter 47
COc1ccc(OCc2cc(C(=O)N3CCCCCCC3)no2)c(Cl)c1	none
Cc1ccc(-c2cc(C(=O)NCCc3ccc(S(N)(=O)=O)cc3)c3ccccc3n2)cc1	none
COc1cccc(NC(=O)CSc2ccc3nnc(CCNC(=O)c4ccccc4)n3n2)c1	NRP1-CendR mod 20
CCOc1ccc(Nc2ccc(N)c(S(=O)(=O)O)c2)cc1	NRP1-CendR mod 39.5 (no result: TPT1 inhibitor, CTSL1 counter, PHOSPHO1 block)
COc1ccc(NC(=O)c2ccc(OC)c(S(=O)(=O)N3CCCCC3C)c2)cn1 (centres undefined)	NRP1-CendR mod 26.9 (no result: TPT1 inhibitor, CTSL1 counter, PHOSPHO1 block)
CCOC(=O)C[C@H]1c2cc(C(F)(F)F)ccc2S(=O)(=O)N1C(C)C	NRP1-CendR mod 34 (no result: PHOSPHO1 block)
CSCCC(NS(=O)(=O)c1ccc2c(c1)oc(=O)n2C)C(=O)NC1CCN(Cc2ccccc2)CC1 (centres undefined)	CTSL1 counter 41
Cc1cc(C)cc(NC(=O)c2ccc(NC(=O)c3ccco3)cc2)c1	none
CCOC(=O)[C@H]1[C@H]2COc3ccc(OC)cc3[C@@H]2N2C(=O)c3ccc(C)cc3NC(=O)[C@@]12C	NRP1-CendR mod 24.2 (no result: PHOSPHO1 block)
CCCc1nnc(NC(=O)c2cc3ccccc3oc2=O)s1	NRP1-CendR mod 26
Cc1ccc(-c2nnc(SCc3ccc(C#N)cc3)n2Cc2ccco2)cc1	PHOSPHO1 block 100.4
COC(=O)C(NNc1ccccc1)(NC(=O)c1cccc(F)c1)C(F)(F)F (centres undefined)	PHOSPHO1 block 99.2
CCc1ccc(CNc2ccc(O)cc2)cc1	CTSL1 counter 104.9
Cc1cc(C)n(-c2ccc(C(=O)OCC(=O)NCc3ccc(F)cc3)cc2)n1	none
C[C@H](NC(=O)c1ncn(C)c1C(=O)N[C@@H](C)c1ccccc1)c1ccccc1	none (no result: TPT1 inhibitor, CTSL1 counter, PHOSPHO1 block)
Cc1ccc(/C=C2\C(=N)N3N=C(CC(=O)N4CCCCC4)SC3=NC2=O)cc1	none
CC(=O)c1ccc(NC(=S)NCCc2ccc(S(N)(=O)=O)cc2)cc1	none
CCCNC(=O)C1(C)CCCN(CC(=O)c2ccc3c(c2)OCCO3)C1 (centres undefined)	none (no result: TPT1 inhibitor, CTSL1 counter, PHOSPHO1 block)
O=C(Oc1nsnc1N1CCOCC1)N1CCOCC1	none
CC[C@]12c3[nH]c4cc(-c5ccco5)ccc4c3CCN1C(=O)[C@@H](CC(=O)NCCC1=CCCCC1)C[C@@H]2C(=O)N1CCN(C(=O)c2ccco2)CC1	none (no result: TPT1 inhibitor, CTSL1 counter, PHOSPHO1 block)
C=CCC[C@H](Cc1ccc(F)cc1)C(=O)OC[C@H](Cc1c[nH]c2ccccc12)NC(=O)[C@@H](CC=C)CC(=O)N[C@H](CO)Cc1ccccc1	none (no result: TPT1 inhibitor, CTSL1 counter, PHOSPHO1 block)
CCCCN(C)CCNC(=O)Cn1c(=O)sc2ccccc21	none
O=C(CSc1nnc(-c2ccccn2)n1Cc1ccco1)c1ccc(Cl)cc1	PHOSPHO1 block 80
COc1ccc(CNC(=O)c2cn(Cc3ccc(OC(C)=O)cc3)c(=O)s2)cc1	none (no result: TPT1 inhibitor, CTSL1 counter, PHOSPHO1 block)
COc1ccc(C(=O)NCc2ccc(N3CCN(C(=O)OC(C)(C)C)CC3)cc2)cc1	none
COC(=O)c1cc(C)nc2c1C(=O)C(=O)C=C2N1CCOCC1	NRP1-CendR mod 28.7, CTSL1 counter 109.7 (no result: PHOSPHO1 block)
Cc1ccn(CCC(=O)N2CCc3ccccc32)n1	NRP1-CendR mod 20
Cc1cc(C)nc(/N=c2/ssnc2Cl)c1	CTSL1 counter 22
COC(C[C@H]1O[C@H]1[C@@H](O)[C@@H](C)OCc1ccccc1)OC	NRP1-CendR mod 20.2 (no result: TPT1 inhibitor, CTSL1 counter)
CCC(=O)Nc1cc(ON=C(C)C)cc([N+](=O)[O-])c1	none
O=c1[nH]c2ccccc2nc1/C=C/c1ccc(O)cc1	HNF4A DNA FP 36.4 (not shown: TPT1 inhibitor, Rpn11 inh, CTSL1 counter)
N#C/C(=N/Nc1ccc(OC(F)(F)F)cc1)C(N)=S	none
COC(=O)c1ccc(CN2CCC(n3nccc3NC(=O)C3CCCC3)CC2)cc1	PHOSPHO1 block 63
N/C(=N\OS(=O)(=O)c1ccc(Cl)cc1)c1ccccn1	none (no result: TPT1 inhibitor, CTSL1 counter)
O=C(COc1ccccc1[N+](=O)[O-])N(Cc1ccco1)C1CCS(=O)(=O)C1 (centres undefined)	CTSL1 counter 25
Cc1ccc2ncnc(Oc3ncccc3NC(=O)C(C)(C)C)c2c1	none
Fc1ccc(C2NC(=S)NC3=C2N2CCC3CC2)cc1 (centres undefined)	PHOSPHO1 block 76
c1ccc(C2CC(c3ccccc3)n3c(nc4ccccc43)N2)cc1 (centres undefined)	NRP1-CendR mod 24
CCOP(=O)(OCC)C(Nc1ccc(C)cc1)c1ccco1 (centres undefined)	none
COc1cccc(CNc2nc3cc(-c4ccc(OC)cc4C)sc3c(=O)n2C)c1	NRP1-CendR mod 25.0 (no result: TPT1 inhibitor, CTSL1 counter, PHOSPHO1 block)
CCCCN1CC[C@H]2C=CC[C@@H](C(=O)NCc3ccc(OC)cc3)[C@H]2C1=O	NRP1-CendR mod 20.9 (no result: PHOSPHO1 block)
COc1ccccc1-c1cc(C(=O)NC(C)C)no1	PHOSPHO1 block 60
C[N+](C)(C)C/C=C1/COCO1	PHOSPHO1 block 90
NNC(=O)c1[nH]c2ccc([N+](=O)[O-])cc2c1-c1ccccc1	NRP1-CendR mod 24
COC(=O)N/N=C/c1c[nH]c2ccccc12	none
CCNCCNc1ccc(Cl)cc1[N+](=O)[O-]	CTSL1 counter 36 (no result: PHOSPHO1 block)
O=C1c2ccccc2C(=O)N1CCCc1cn(C[C@H]2CC[C@H](Cn3cc(CCCN4C(=O)c5ccccc5C4=O)nn3)O2)nn1	none (no result: TPT1 inhibitor, CTSL1 counter, PHOSPHO1 block)
COc1ccccc1NC(=O)c1cc(C(=O)Nc2ccccc2OC)cc(N2C(=O)CCC2=O)c1	none
CSc1ccc(-c2cc3c(c4c2ccn4C)C2CCC3C2)cc1 (centres undefined)	NRP1-CendR mod 25.2 (no result: TPT1 inhibitor, CTSL1 counter, PHOSPHO1 block)
NC(=S)N/N=C/c1c(O)c(Br)cc2oc3c(c12)CCCC3	CTSL1 counter 22.4
COc1cc(C2N(Cc3ccccc3)CCN2Cc2ccccc2)ccc1OC(C)=O	none
Nc1ccc(N2CCOCC2)c2nonc12	CTSL1 counter 32.5
O=C(c1cccc(C(F)(F)F)c1)C1CCCN(C(=O)c2cc(C3CC3)[nH]n2)C1 (centres undefined)	none
CN(C(=O)c1ccc(NC(=O)Cc2ccc(NC(=O)C3CCCN(C(=O)C4CCC4)C3)cc2)cc1)C1CC1 (centres undefined)	none (no result: TPT1 inhibitor, CTSL1 counter, PHOSPHO1 block)
C[C@H](CO)N1C[C@H](C)[C@@H](CN(C)S(=O)(=O)c2ccc(F)cc2)Oc2ccc(NC(=O)C3CC3)cc2C1=O	none (no result: TPT1 inhibitor, CTSL1 counter, PHOSPHO1 block)
CN(CCCC(=O)O)S(=O)(=O)c1ccc2c(c1)C(=O)c1cc(S(=O)(=O)N(C)CCCC(=O)O)ccc1-2	none
COC(=O)CN1C(=O)C(O)(CC(=O)c2ccccc2)c2ccccc21 (centres undefined)	none
CC1CN(C(c2ccco2)c2sc3ncnn3c2O)CC(C)O1 (centres undefined)	PHOSPHO1 block 100
